CYP2C19 activ = human CYP2C19 activators, primary screen, biochemical, luminescence. recombinant CYP2C19, luciferin-H EGE luminescence; active compounds read high; 0 = fully inhibited enzyme, 1 = untreated enzyme. 96,000 tested, under 10 active. activation factor at 5 µM;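 active = activation factor of at least 2 at 5 µM in the primary screen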;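 also: 0 = wells with 2.5 mM tranylcypromine and 1 = vehicle-only wells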
CYP2C19 inh = blockers of cytochrome P450 2C19 activity – biochemical, luminescence, ADME assay, primary screen; P33261; CYP2C19 Supersomes, luciferin-H EGE luminescence, 30 min; inhibition, % at 5 µM; hit rate 21% among 96,000; AID 778, 2007;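 active = CYP2C19 inhibition above a set limit at 5 µM in the primary screen, cut at about 50% in these data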;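 also: plate controls were negative control wells for no effect and 2.5 mM tranylcypromine positive control for full effect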
CYP2C9 activ = human CYP2C9 activators, primary screen, biochemical, luminescence; activation factor at 5 µM; hit rate 1.4% among 96,000; AID 1024, 2008; Cytochrome P450 2C9 (Homo sapiens), P11712; recombinant CYP2C9, luciferin-H conversion; active compounds read high; factor 1 = untreated enzyme, 0 = blocked;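 active = activation factor of 2 or more for CYP2C9 at a 5 µM dose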;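 also: 0 = sulfaphenazole-blocked wells and 1 = vehicle-only wells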
Target sequence (P11712 whole entry, looked up): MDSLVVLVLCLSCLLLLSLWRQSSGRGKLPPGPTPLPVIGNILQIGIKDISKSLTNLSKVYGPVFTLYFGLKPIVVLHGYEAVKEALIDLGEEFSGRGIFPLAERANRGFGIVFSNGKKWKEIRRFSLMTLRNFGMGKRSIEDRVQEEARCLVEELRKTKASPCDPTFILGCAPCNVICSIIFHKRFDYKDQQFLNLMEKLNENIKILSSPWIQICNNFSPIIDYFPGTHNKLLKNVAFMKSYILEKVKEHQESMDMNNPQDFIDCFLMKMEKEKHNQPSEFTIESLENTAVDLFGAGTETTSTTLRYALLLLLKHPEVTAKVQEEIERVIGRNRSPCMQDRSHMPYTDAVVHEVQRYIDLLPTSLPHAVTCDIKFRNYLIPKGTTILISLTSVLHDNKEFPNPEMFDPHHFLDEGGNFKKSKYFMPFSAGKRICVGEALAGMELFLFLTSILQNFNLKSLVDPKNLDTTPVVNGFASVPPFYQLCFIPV
CYP2C9 inh = blockers of cytochrome P450 2C9 activity – biochemical, luminescence, ADME assay, primary screen; CYP2C9 Supersomes, luciferin-H conversion; AID 777, 2007; inhibition, % at 5 µM; hit rate 20% among 96,000;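 active = blocking of liver enzyme CYP2C9 beyond about 50% at 5 µM, limit read from the data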
Cav32 inh = Cav3.2 calcium influx blockers – cell-based, Fluo-4 calcium fluorescence, FDSS, MLSMR library, primary screen | Cav3.2-expressing cells; active compounds read low | hit rate 4% among 100,000 | Voltage-dependent T-type calcium channel subunit alpha-1H (Homo sapiens), O95180 | AID 449739, 2010 | B-score at 10 µM;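 active = single-dose well whose peak fluorescence ratio is a statistical outlier from its plate by either plate-standardised score or position-corrected B-score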
* marks the source's active call; other numbers are inactive results; · = no result shown. Only some compounds are listed: those with a hit (about 27% of all), similar ones and a draw of the others.

SMILES	CYP2C19 activ	CYP2C19 inh	CYP2C9 activ	CYP2C9 inh	Cav32 inh
CCOc1ccc(C(=O)Nc2ccc3c(c2)OCO3)cc1OCC	1.1	-6	1.1	-15	0.21
CC(NC(=O)Nc1ccc(Cl)cc1)C(c1cccs1)N1CCOCC1 (centres undefined)	0.3	68*	0.5	49	-1.7
CC1=C(C(=O)Nc2ccccc2)C(c2ccncc2)C(C#N)=C(SCC(=O)Nc2ccccc2)N1 (centres undefined)	0.2	84*	0.2	80*	-2.5
O=C(NCc1cccc(C(F)(F)F)c1)C1CC2Cn3c(nc4ccccc43)C2N1Cc1ccccc1 (centres undefined)	·	·	·	·	-1.4
CC(=O)Nc1sc2c(c1C#N)CCCC2	1	-3	1	0	0.46
Cc1ccc(N(Cc2cc(=O)[nH]c3ccccc23)C(=O)c2ccco2)cc1	1	0	0.7	30	-0.96
CC1(C)CC(=O)C=C(NCCN2CCN(C(=O)Nc3ccc(Cl)c(Cl)c3)CC2)C1	0.3	66*	0.7	30	0.69
C=CCSc1nnc2c(n1)OC(c1c(C)[nH]n(-c3ccccc3)c1=O)Nc1ccccc1-2 (centres undefined)	0.9	8	0.3	72*	-0.092
Cc1ccc(-c2nn(-c3ccccc3)cc2/C=N/NC(=O)CSc2nnc(C)n2-c2ccccc2)cc1	0.8	21	0.4	56*	-4.5*
CCOC(=O)Cc1nnc(NC(=O)C(CC)Sc2nnc3c4ccccc4n(C)c3n2)s1 (centres undefined)	0.5	48	0.1	94*	0.05
CC(C)(C)NS(=O)(=O)c1ccc(NS(=O)(=O)c2ccc(F)cc2)cc1	0.6	38	0.1	93*	-2.3
COC(=O)CSC1=C(C#N)C(c2ccc(Cl)cc2)C(C(=O)OC)C(=O)N1 (centres undefined)	0.4	61*	0.6	44	0.0071
CCOC(=O)Cc1c(C)c2c(C)nn(-c3ccccc3)c2oc1=O	0.9	11	0.7	35	-0.39
COC(=O)C1=C(C)Nc2nnnn2C1c1ccco1 (centres undefined)	0.8	20	0.6	37	0.59
CCn1c(=O)cc(SCC(=O)N2CCN(C(=O)c3ccco3)CC2)c2ccccc21	0.9	9	1	5	1
Cc1cc(C(=O)Cn2nnc(-c3ccc(Cl)cc3)n2)c(C)n1CC1CCCO1 (centres undefined)	·	·	·	·	-5.2*
O=C(NCCCN1CCc2ccccc2C1)Nc1ccc(Cl)cc1	0.9	13	1	4	-1.3
Cn1c(CNc2ccccn2)c(C#N)c2ccccc21	0.2	75*	0.9	11	·
Cc1noc(C)c1C(=O)Nc1ccccc1-c1ccccc1	0.8	24	0.8	19	0.93
O=C(COC(=O)C1CC(=O)N(C2CCCCC2)C1)c1ccc(F)cc1 (centres undefined)	0.9	8	1	4	-0.12
CN(CC1CCCO1)S(=O)(=O)c1ccc(C(=O)Nc2nc(-c3ccccn3)cs2)cc1 (centres undefined)	0.9	13	0.7	26	-3.9
O=S(=O)(Nc1ccc(Cc2ccncc2)cc1)c1ccc(Br)cc1	0	100*	0	99*	·
COCCNc1nc2ccccc2nc1NS(=O)(=O)c1ccc(C)cc1C	0.8	24	0	98*	-1
CCOc1ccc(CN2C(=O)c3ccccc3C2C(=O)NCc2cccnc2)cc1 (centres undefined)	0.7	26	0.7	28	-0.59
CCn1c(SCc2ccc(Cl)cc2Cl)nc2nc3c(cc2c1=O)CCCC3	0.9	8	0.6	43	-2
SMILES	CYP2C19 activ	CYP2C19 inh	CYP2C9 activ	CYP2C9 inh	Cav32 inh
COc1ccc(-c2nnnn2-c2ccccc2OC)cc1	·	·	·	·	-0.42
O=C(Nc1nnc(C2CC2)s1)C1Cc2ccccc2CN1S(=O)(=O)c1ccccc1F (centres undefined)	0.5	55*	1	4	-1.9
Cc1cc(NC(=O)c2oc3ccccc3c2C)ccc1-n1cnnn1	0.6	43	0.2	77*	-0.0075
Cc1cccc(Cn2c(C(=O)OC(C)C)cc3c2ccn3C)c1	0.5	46	0.8	21	-2.8
CC(C)OC(=O)c1c(-c2ccc(C(C)C)cc2)csc1NC(=O)C1CCCO1 (centres undefined)	1	-4	0.8	23	-1.4
S=C1NCCC12C(=S)Nc1ccccc12 (centres undefined)	·	·	·	·	0.75
O=C(Cn1nc(-c2ccc(Cl)cc2)ccc1=O)NCc1ccc2c(c1)OCO2	0.5	52*	0.2	77*	·
Cn1c(N)c(C(=O)COC(=O)c2ccco2)c(=O)n(C)c1=O	0.9	6	0.9	10	0.26
CCOC(=O)c1cccc(NC(=O)c2cc3sccc3n2C)c1	0	96*	0.1	92*	-1.8
O=C1Nc2ccccc2OC1CC(=O)N1CCOCC1 (centres undefined)	0.9	8	1.1	-10	-1
CCC(C)C(NC(=O)OC(C)(C)C)C(=O)NC(Cc1ccccc1)C(=O)OC (centres undefined)	0.9	8	0.9	11	-0.83
COc1ccc(N(CC(O)Cn2nnc3ccccc32)S(=O)(=O)c2ccc(C)cc2)cc1 (centres undefined)	0.1	86*	0.3	69*	-1.7
Cc1ccc(CN(CC(=O)N/N=C/c2ccco2)S(=O)(=O)c2ccc(C)cc2)cc1	0	100*	0.1	90*	-3.5
Cc1[nH]n(CCC#N)c(=O)c1CC(=O)N1CCN(c2ccccc2)CC1	1.1	-14	1.3	-26	-0.61
Cc1nc(Nc2ccc(Br)cc2Br)c([N+](=O)[O-])c(=O)[nH]1	·	·	·	·	0.53
CCC(c1nnnn1C1CCCC1)N1CCN(c2ccccc2)CC1 (centres undefined)	0.8	21	0.5	46	-0.3
CCOCCCNC(=O)C(C)NS(=O)(=O)c1ccc(C)cc1 (centres undefined)	1	2	1	-4	0.0075
CCS(=O)(=O)N1CCN(Cc2nc3ccccc3c(=O)[nH]2)CC1	1	3	0.9	6	0.59
CC1CC(C)CN(CCCNC(=O)Cn2ncn3cccc3c2=O)C1 (centres undefined)	1	-2	0.9	6	0.41
Cc1cc(NC(=O)C(C)C)ncc1NC(=O)CCc1ccccc1	·	·	·	·	-0.29
O=C(NC1CCCC1)c1nc2c(nnn2Cc2ccccc2Cl)c(=O)[nH]1	0.7	27	0.5	50	-3.4*
COc1ccc(N(Cc2ccccc2)C(=O)c2ccccc2[N+](=O)[O-])cc1	0.4	61*	0.8	19	-3.9
Cc1cc(C(F)F)nn1CC(=O)NCc1ccccc1F	·	·	·	·	0.42
O=C(O)c1ccc(Cl)c(S(=O)(=O)NCc2ccco2)c1	1	-3	1	-1	-0.77
O=C(Nc1ccccc1-c1nnc(SCc2ccccc2)o1)c1ccccc1	0.8	16	0.2	79*	-5.8*
CCCn1c(C2CC(=O)N(c3cc(OC)ccc3OC)C2)nc2ccccc21 (centres undefined)	0.8	23	0.6	35	0.59

From PubChem
